rCAG binder: r(CAG) repeat RNA binding | TO-PRO-1 dye displacement fluorescence | inhibition, % at 3 µM | 370,000 tested, 1.3% active | AID 651821;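 active = inhibition above the plate cutoff, the mean of all test compounds on that plate plus 3 SD, cut at about 35% in these data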;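 note: 0% = DMSO alone and 100% = 100 µM mitoxantrone as full dye displacement; higher means more dye released from RNA so lower well fluorescence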
MsrA inhibitor: inhibitors of bovine MsrA; AID 651718; purified bovine MsrA, absorbance read-out; 360,000 tested, 0.75% active; inhibition, % at 15.5 µM; in the data active = inhibition above about 4.5%;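 note: 0% = vehicle wells with enzyme and 100% = reference inhibitor wells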
sPLA2-III inh: Blocks human group III sPLA2 activity; Q9NZ20; QFRET BODIPY PC-A2 liposome hydrolysis, fluorescence; inhibition, % at 12.2 µM; 370,000 tested, 0.56% active; AID 743126;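 active = inhibition above mean plus 3 SD of compounds lying within the high and low control bounds, cut at about 19% in these data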;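 note: 0% = median of test compound wells and 100% = no enzyme DMSO wells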
Target sequence (Q9NZ20 whole entry, looked up): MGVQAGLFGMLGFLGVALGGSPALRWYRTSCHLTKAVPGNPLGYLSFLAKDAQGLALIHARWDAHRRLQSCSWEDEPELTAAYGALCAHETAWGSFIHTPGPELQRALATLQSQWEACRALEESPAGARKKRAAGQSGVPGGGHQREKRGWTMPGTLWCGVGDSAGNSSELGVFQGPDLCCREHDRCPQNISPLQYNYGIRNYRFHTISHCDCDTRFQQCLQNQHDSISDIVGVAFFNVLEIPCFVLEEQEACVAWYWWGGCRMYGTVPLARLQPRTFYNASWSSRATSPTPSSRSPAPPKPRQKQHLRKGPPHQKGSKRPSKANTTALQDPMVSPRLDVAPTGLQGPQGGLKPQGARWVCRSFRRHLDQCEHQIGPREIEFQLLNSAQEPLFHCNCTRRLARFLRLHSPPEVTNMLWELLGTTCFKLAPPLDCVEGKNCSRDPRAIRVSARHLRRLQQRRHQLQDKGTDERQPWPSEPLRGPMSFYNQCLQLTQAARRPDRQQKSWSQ
MsrA act: activates bovine MsrA enzyme | purified bovine MsrA, absorbance read-out | activation, % at 10.6 µM | 360,000 tested, 0.3% active; in the data active = activation above about 7.5%;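 note: 0% = vehicle and 100% = reference activator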
MsrA act confirm: bovine methionine sulfoxide reductase A activation confirmed; purified bovine MsrA, absorbance read-out; AID 602270; 1,000 tested, 12% active; activation, % at 10.6 µM; shares compounds with MsrA act; in the data active = activation above about 4%;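 note: enzyme coupled to thioredoxin and thioredoxin reductase with NADPH; 0% = vehicle wells and 100% = reference activator wells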
Active calls of the source: *; x = no result given. Rows were chosen to be rich in hits. Some 2.8% of all compounds tested hit in one or more screens of this group.

SMILES	rCAG binder	MsrA inhibitor	sPLA2-III inh	MsrA act	MsrA act confirm
CSc1ccc(-c2nc(O)c3cnccn23)cc1	-1	3	-16	10*	-4
CN(C)c1nc(NC(C)(C)C)nc(SCC(=O)Nc2ccccc2)n1	-10	0	-23	7.7*	-3
CCCCCc1c(C)nc(Nc2ccc(F)cc2)[nH]c1=O	15	-1	-2	9.8*	1
O=C(O)CCCN1C(=O)/C(=C\c2ccc(-c3nc4ccccc4s3)o2)SC1=S	27	1	4	-1	x
Cc1c2cnn(CC(=O)NCc3ccccn3)c(=O)c2c(C)n1Cc1ccccc1	1	1	6	11*	-1
O=C(NCSc1ccnc(SCNC(=O)c2ccccc2)n1)c1ccccc1	0	1	9	11*	3
CC(C)(C)NC(=O)/C=C/c1ccc(C(F)(F)F)cc1	-7	0	-3	8.2*	-1
COc1ccc(/C=C/C(=O)NCCc2ccc(S(N)(=O)=O)cc2)cc1	3	0	-4	13*	-5
COC(=O)c1ccccc1S(=O)(=O)N1CCC(c2nc3ccccc3o2)CC1	-4	0	-18	12*	-2
COc1ccccc1NC(=O)CN(c1ccccc1)S(=O)(=O)c1ccccc1	3	-1	-3	-13	x
c1ccn(-c2ccc(N3CCOCC3)cc2)c1	-1	-1	0	10*	-1
COc1ccc(-c2nn(-c3ccccc3)cc2/C=N/O)cc1	2	-1	-20	-1	x
COc1ccc(NC(=O)CSc2ccccn2)c([N+](=O)[O-])c1	1	0	-10	-2	x
CC(C)c1ccc(/C=N/Nc2ccc(C(=O)O)cc2)cc1	18	3	-20	-12	x
CCOc1ccc(C2=CS/C(=C(\C#N)c3nnc4n3CCCCC4)N2CC)cc1	-7	3	3	-4	x
O=C1C(O)=CC(=C(c2ccccc2)c2ccccc2)c2ccccc21	7	0	-4	9.8*	2
COc1ccc(C)cc1S(=O)(=O)Nc1cccc(SC)c1	1	0	-24	8.8*	-2
COc1ccc(N2CCN(C(=O)c3ccc(CS(=O)c4cccc(Cl)c4)o3)CC2)cc1 (configuration not stated)	3	0	-3	-6	x
CC(C)C1C(=O)N(Cc2cn(CC3CCCCC3)nn2)CCS(=O)(=O)N1Cc1ccc(-c2ccc(F)nc2)cc1 (configuration not stated)	4	0	-28	8.9*	-1
COc1cccc2cc(C(=O)N3CC(C)OC(C)C3)c(=O)oc12 (configuration not stated)	-3	1	9	-8	x
CC1Cc2ccccc2N1C(=O)COC(=O)c1cccc(Br)c1 (configuration not stated)	1	1	6	24*	-2
Cc1nc(-c2ccc(S(=O)(=O)Nc3cccc(S(N)(=O)=O)c3)s2)cs1	5	0	-15	-5	x
Cc1c(Cl)cccc1Nc1n[nH]c(=S)s1	4	1	16	9.6*	0
COC(=O)c1sc(=S)n(-c2ccccc2OC)c1N	-1	2	5	-1	x
O=C(O)c1cc(-c2ccc3ccccc3n2)nc2ccccc12	2	2	-5	-9	x
SMILES	rCAG binder	MsrA inhibitor	sPLA2-III inh	MsrA act	MsrA act confirm
O=C(NCCO)c1cccc(Nc2nc(-c3ccccc3)c3cc(Cl)ccc3n2)c1	9	0	-9	17*	-1
COC1=C[C@H](C(=O)NCc2ccccn2)[C@H](C)[C@@H](c2ccccc2)CC1=O	5	x	5	x	x
C=CCNC(=O)c1nc2ccccc2s1	1	-1	5	9.6*	-1
Cc1sc(NC(=O)CN2CCCC2)nc1-c1ccc2c(c1)CCN2C(=O)c1ccc(F)cc1	9	-1	-19	12*	-3
COc1ccc(C)cc1NC(=O)NNC(=O)c1ccoc1C	0	0	-1	-3	x
Brc1ccccc1OCCN1CCOCC1	-4	-1	-5	9.5*	-3
CC(=O)Nc1sc(C)c(C)c1C(=O)OCC(=O)NCc1ccc(Cl)cc1	2	2	4	-3	x
O=C(NNc1c(Cl)cncc1Cl)c1cccs1	-1	1	11	-1	x

Bioassay records (PubChem)
